# Test results: PubChem BioAssay AID686979 (National Center for Advancing Translational Sciences (NCATS), 2013)
# Hit rate of the full screen: of about 420,000 compounds, about 50,000 (12%) were called active. A call without a number means that no potency is given here. Roughly 26% stayed inconclusive and do not appear here. Calls follow the shape of the dose curve; as a rule, active = well fitted inhibition curve with a large enough effect; inconclusive = small, poorly fitted or top-dose-only effect; inactive = flat fitted curve, though single readings scatter. Only a selection was taken, and actives are over-represented in it overall.
# Experiment: qHTS for Inhibitors of human tyrosyl-DNA phosphodiesterase 1 (TDP1): qHTS in cells in presence of CPT; also: nearly all actives have a fitted effect of over 55% in size
# Settings: chicken DT40 Tdp1-/-;hTDP1 cells + 20 nM CPT, ATP luminescence, 48 h; series mostly up to 46.2 µM
# Excerpt: Human tyrosyl-DNA phosphodiesterase 1 (TDP1) is a novel repair gene, and we propose to use it as a new target for anticancer drug development. TDP1 is not an essential protein, but under treatment with topoisomerase I poison (camptothecin: CPT), TDP1 works as a critical factor for cell survival. To directly identify novel TDP1 inhibitors active in a cellular environment, we have knocked-out the Tdp1 gene in chicken DT40 cells (Tdp1-/-) and generated a complemented counterpart cells that contains a stable transfection of the human TDP1 gene (Tdp1-/-;hTDP1 cells). For the primary screen, Tdp1-/-;hTDP1 cells will be exposed to small molecules in the presence or absence of CPT, and their growth kinetics will be evaluated after 48 hours by measuring ATP activity. […] The hit compounds will then be evaluated in the presence or absence of CPT using Tdp1-/- cells. […] In tertiary assays, biochemical gel-based assays will be used to assess whether the hit compounds specifically target TDP1. To this end, we have screened this cell line against the MLSMR in two primary screens. In one screen we add CPT and in the other we screen in the absence of CPT; this AID represents the screen where CPT was present. NIH Chemical Genomics Center [NCGC] NIH Molecular Libraries Probe Centers Network [MLPCN] MLPCN Grant: MH095538 Assay Submitter (PI): Yves Pommier, NCI
# DT40-hTDP1 cells with 20 nM Camptothecin (add 20 microL of 1 mM CPT stock in 1 L of cell culture medium) were dispensed at 400 cells/5microL/well in tissue culture treated 1536-well white wall/solid bottom assay plates (Greiner Bio-One North America, NC, U.S.A.) using a Multidrop Combi 8 channel dispenser (Thermo Fisher, Waltham, MA, USA). 23 nL compounds and controls were transferred using the pin tool (Kalypsys, San Diego, CA, USA) to the assay plates. The assay plates were then incubated at 37 masculineC for a minimum 48 hr. Three microL of Cell Titer Glo solution was added to the plates and incubated at RT in dark for 30 min. Luminescence was read using ViewLux (Perkin Elmer) with 1 sec exposure slow speed, high gain and 2x binning.
# Potency is read from the fitted curve at half-maximal effect.
row,Structure (SMILES),Potency
1,Cc1ccc(NC(=O)/C(=C\c2ccccc2)NC(=O)c2ccco2)cc1,inactive
2,Cc1cc(C(=O)CCl)c(C)n1CC1COc2ccccc2O1 (stereo not given),2.06 µM (active)
3,COc1ccc(S(=O)(=O)N2CCN(CC(=O)NCC3(N4CCOCC4)CCCCC3)CC2)cc1,inactive
4,CCc1nc(SCC(=O)NNC(=O)c2ccc(C)cc2)c2ccccc2n1,inactive
5,CCOc1ccc(N2CC(C(=O)NCc3ccccn3)CC2=O)cc1 (stereo not given),inactive
6,O=C(NC1CCN(C(=S)Nc2ccc(Cl)cc2)CC1)C1CCCCC1,inactive
7,O=C(Nc1ccc(F)c([N+](=O)[O-])c1)C1CCCO1 (stereo not given),inactive
8,COc1ccc(CCNC(=O)C2CCCN(S(=O)(=O)c3ccc(OC)cc3)C2)cc1 (stereo not given),inactive
9,Cc1ccc(N2C(=O)CC(N3CCSCC3)C2=O)c(C)c1 (stereo not given),inactive
10,CC1(c2ccc(Cl)cc2)NC(=O)N(CC(=O)c2ccc3c(c2)OCO3)C1=O (stereo not given),inactive
11,COCCCn1c(=O)/c(=C/c2ccccc2OC(C)C)s/c1=C(\C#N)C(=O)Nc1ccc(C(=O)O)cc1,20.6 µM (active)
12,COc1ccc(S(=O)(=O)N(C)C[C@@H]2Oc3ccc(NS(=O)(=O)c4cn(C)cn4)cc3C(=O)N([C@@H](C)CO)C[C@@H]2C)cc1,inactive
13,CC1CN(C(=S)Nc2cccc(F)c2)CC(C)O1 (stereo not given),inactive
14,COc1ccccc1C(=O)NNC(=O)c1ccc(NC(=O)c2ccccc2)cc1,inactive
15,CCCNc1ncnc2sc(C)c(C)c12,16.4 µM (active)
16,O=C(c1ccc(F)c(S(=O)(=O)N2CCOCC2)c1)N(CCc1ccccc1)Cc1ccccc1,14.6 µM (active)
17,Cc1ccc(NC(=O)C2(N3CCC3=O)CCCCC2)cc1,inactive
18,COc1cc(S(=O)(=O)N2CCN(C(=O)C3CC3)CC2)ccc1NC(C)=O,inactive
19,O=C(NCCCc1ccccc1)C1CCC(CNc2c(N3CCCCC3)c(=O)c2=O)CC1 (stereo not given),inactive
20,COC(=O)c1ccc(NC(=O)CSc2nc(N)c(NC(=O)c3ccc(Br)o3)c(=O)[nH]2)cc1,inactive
21,CCOc1cc(N2CCOCC2)c(OCC)cc1NC(=O)COc1cccc2cccnc12,10.3 µM (active)
22,O=C(NCc1ccccc1)C(=O)NCC(c1ccco1)S(=O)(=O)c1ccc(Cl)cc1 (stereo not given),23.1 µM (active)

row,Structure (SMILES),Potency
1,CC(C)(C)OC(=O)C[C@@H]1C/C=C\C[C@@H](CC(=O)NCCO)C(=O)N[C@H](Cc2c[nH]c3ccccc23)COC1=O,inactive
2,O=C(NCCCn1ccnc1)c1cc2c(s1)CCCC2,inactive
3,CCOc1ccc(C(=O)Nc2cccc(SC)c2)cc1,6.51 µM (active)
4,CCOc1ccc(C(C)NC(=O)CN2C(=O)NC3(CCCCC3)C2=O)cc1OCC (stereo not given),inactive
5,COc1ccc(N2CC(C(=O)NCCS(=O)(=O)N3CCN(c4ccccc4)CC3)CC2=O)cc1 (stereo not given),inactive
6,COC(=O)c1ccc(CSc2nncn2C)cc1,inactive
7,CCN(CC)CCNCC(=O)Nc1ccc(Oc2ccccc2)cc1,inactive
8,CCNc1nc(NC(C)C)nc(OCCOC(=O)c2ccccc2)n1,inactive
9,O=C(Nc1ccccn1)C1CCN(S(=O)(=O)c2ccccc2)CC1,inactive
10,CC(=O)Nc1ccc(S(=O)(=O)N2CCn3cccc3C2C)cc1 (stereo not given),inactive
11,CCOC(=O)c1cc(NC(=O)c2cccnc2)ccn1,inactive
12,O=C(O)CCCCOn1ccnc1,inactive
13,Cc1cccc2cc(CN(Cc3nnnn3Cc3ccccc3)C3CCCC3)c(=O)[nH]c12,20.6 µM (active)
14,O=C(c1ccco1)N1CCC2(CC1)CCN(c1ncccn1)CC2,inactive
15,COC(=O)c1ccc(CN2C(=O)NC(c3ccccc3)(c3ccccc3)C2=O)o1,inactive
16,C=CCn1c(COc2cccc3cccnc23)nnc1SCC(=O)OC,inactive
17,CN(C)C(CNC(=O)c1cc2ccccc2o1)c1ccccc1 (stereo not given),inactive
18,Cc1[nH]c(C)c(S(=O)(=O)N2CCN(c3cccc(C(F)(F)F)c3)CC2)c1C(=O)N1CCCCC1,14.6 µM (active)
19,O=C(O)CCCCCCCCc1cn(CN2C(=O)c3ccccc3C2=O)nn1,inactive
20,c1ccc2c(C[n+]3csc4ccccc43)cccc2c1,0.92 µM (active)
21,O=C(CCS(=O)(=O)c1cc(Br)cc2c1N(C(=O)C1CC1)CC2)Nc1ccc(Br)cc1F,inactive
22,Cc1ccc(CN2CCN(/N=C/c3ccco3)CC2)c(C)c1,inactive

row,Structure (SMILES),Potency
1,CCNC(=S)NNC(=O)C1CCN(Cc2ccccc2)CC1,inactive
2,CCCCc1ccc(S(N)(=O)=O)cc1,inactive
3,O=C(Nn1cc(C(=O)N2CCN(c3ccccc3F)CC2)c2ccccc2c1=O)c1cnccn1,14.6 µM (active)
4,COc1cc2c(cc1OC)[C@@H](Cc1cc(OC)c(OC)c(OC)c1)[N+](C)(CCCOC(=O)CC/C=C/CCC(=O)OCCC[N+]1(C)CCc3cc(OC)c(OC)cc3[C@H]1Cc1cc(OC)c(OC)c(OC)c1)CC2 (stereo not given in full),inactive
5,CC(C)(C)NC(=O)NC(=O)COC(=O)C1(C)CC1(Cl)Cl (stereo not given),inactive
6,COc1cccc2c1CCC(NC(C)=O)C2=O (stereo not given),inactive
7,CCOC(=O)c1cc2c(=O)n3ccccc3nc2n(CC2CCCO2)c1=NC(=O)c1ccccc1Br (stereo not given),inactive
8,COc1cc(OC)c(C(=O)NCc2ccc3c(c2)OCO3)cc1OC,inactive
9,COc1ccc(CCNC(=O)c2nnc(CS(=O)(=O)c3ccccc3)o2)cc1OC,inactive
10,C#CCOCCOCCOCCNc1nc(N2CCN(C(=O)[C@H](CCC(=O)O)n3cc(CN)nn3)CC2)nc(N2CCN(C(=O)[C@H](CCC(=O)O)n3cc(CN)nn3)CC2)n1,inactive
11,CCn1ccnc1CN(C)C(=O)c1cc(COc2ccc(Cl)cc2OC)on1,inactive
12,O=C(NC1CCCCC1)C1CCCN(S(=O)(=O)c2ccc(Br)s2)C1 (stereo not given),inactive
13,CCOc1ccc(NC(=O)c2ccc(NC(=O)C3CCCO3)cc2)cc1 (stereo not given),inactive
14,CC1(NC(=O)CCS(=O)(=O)c2ccc(Cl)cc2)CCS(=O)(=O)C1 (stereo not given),inactive
15,O=C(Nc1ccc2c(c1)[C@@H]1C[C@@H](CC(=O)N3CCCCC3)O[C@@H](CO)[C@@H]1O2)NC1CCCCC1,inactive
16,Cn1cc(S(=O)(=O)NC(c2ccccc2)c2ccccc2)c(=O)n(C)c1=O,inactive
17,CCN1CCC2(CC1)N=C(c1ccc(F)cc1)C(=S)N2C(=O)c1ccc(C)cc1,8.2 µM (active)
18,COc1ccc(-c2sc3ccccc3c2-c2ccc(OCCN3CCOCC3)cc2)cc1,14.6 µM (active)
19,COc1cc(NC(=S)N2CCCC(C)C2)cc(OC)c1OC (stereo not given),inactive
20,COc1ccc(NC(=O)CN(C)C(=O)c2n[nH]c3ccccc23)cc1,inactive
21,CCCCn1c(N)c(N(CC(C)C)C(=O)C2CSC3(C)CCC(=O)N23)c(=O)[nH]c1=O (stereo not given),inactive
